Measurements from PubChem BioAssay (NCATS).
Unmarked numbers belong to inactive results. Inconclusive results are not listed. Entries that show only a call come without a potency. Activity calls are given as the source filed them. Unless noted, calls follow the shape of the dose curve; as a rule, active = well fitted curve in the direction sought with a large enough effect; inconclusive = small, poorly fitted or top-dose-only effect, or another doubt; inactive = no such curve, though single readings can be large; an effect the other way counts as inactive or inconclusive.

Experiments:
[1] = target: Cytochrome P450 1A2 (Homo sapiens) (UniProt P05177); assay: p450-cyp1a2 (AID 410; calls by dose curve; also: potency is read from the fitted curve at half-maximal effect)
How it was run: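 O-Demethylation of luciferin 6' methyl ether by human CYP1A2 is monitored as luciferase luminescence. Substrate sits at Km (100uM); enzyme is 20nM. Values are scaled to 57 uM furafylline as maximal inhibition.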

[2] = target: Mitogen-activated protein kinase 10 (Mus musculus) (UniProt Q61831); assay: JNK3 AlphaScreen Assay (AID 530; active = well fitted curve in either direction with a large enough effect, not every such curve was filed as active;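 also: kinase came from lysate of stimulated human HepG2 cells; signal reports phosphorylation of biotinylated GST-cJun 1-79 at Ser73 with 10 µM ATP; series mostly up to about 57 µM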)
How it was run: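 Activity was read by AlphaScreen after JNK3-containing HepG2 lysate (cytokine pre-activated) phosphorylated biotinylated GST-cJun with 10 uM ATP at room temperature. Phospho-Ser73 cJun antibody with Protein-A acceptor beads provided detection.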

[3] = target: 3',5'-cyclic-AMP phosphodiesterase 4B (Homo sapiens) (UniProt Q07343); assay: qHTS Assay for Inhibitors of PDE-IV (AID 607; active = well fitted activation curve with a large enough effect in the main read-out, with a control signal flat, not every such curve was filed as active)
How it was run: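 Cell-based read-out of cAMP via a modified cyclic nucleotide-gated channel and membrane potential dye (535/590 nm) in HEK293 cells expressing PDE4 endogenously. Compounds tested up to 22.9 uM final; 100 uM RO 20-1724 reference.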

[4] = target: Glucocorticoid receptor (Homo sapiens) (UniProt P04150); assay: GR-EFC Redistribution (AID 451; calls by dose curve; also: potency is read from the fitted curve at half-maximal effect); conditions: CHO-K1 GR-EFC translocation, beta-gal luminescence, 2 h
How it was run: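 CHO-K1 cells expressing nuclear EA and GR-ED fragments of b-gal; compounds titrated up to 46 uM final, 2 h at 37 C. GR nuclear translocation read as complemented b-gal luminescence after 1 h RT detection.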

[5] = target: Cytochrome P450 2D6 (Homo sapiens) (UniProt P10635); assay: qHTS Assay for Inhibitors and Substrates of Cytochrome P450 2D6 (AID 891); also: nearly all actives have a fitted effect of over 60% in size; also: potency is read from the fitted curve at half-maximal effect
How it was run: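 Luminescent read-out of luciferin formed by 5 nM human CYP2D6 demethylating 30 uM Luciferin-ME EGE (Km level) over 60 min at room temperature after NADPH regeneration addition. Data normalized to full inhibition by 1.43 uM quinidine.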

[6] = target: Cytochrome P450 2C9 (Homo sapiens) (UniProt P11712); assay: qHTS Assay for Inhibitors and Substrates of Cytochrome P450 2C9 (AID 883); also: potency is read from the fitted curve at half-maximal effect; nearly all actives have a fitted effect of over 60% in size
How it was run: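 10nM CYP2C9 + 100uM Luciferin-H (=KM), 25mM KPO4; cpd 10 min 37C; NADPH regen, 60 min 37C; stop/detect with P450 Glo-Buffer 20 min; luminescence. Norm. to 57uM sulphaphenazole as full inhibition.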

[7] = target: Cytochrome P450 3A4 (Homo sapiens) (UniProt P08684); assay: qHTS Assay for Inhibitors and Substrates of Cytochrome P450 3A4 (AID 884); also: potency is read from the fitted curve at half-maximal effect; nearly all actives have a fitted effect of over 50% in size
How it was run: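 Luminescent readout of luciferin produced by CYP3A4 (20 nM) dealkylation of Luciferin-PPXE, 25 uM (its KM). NADPH-driven reaction ran 60 min at RT after 10 min compound preincubation; data scaled to 57 uM ketoconazole as 100% inhibition.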

[8] = target: Cytochrome P450 3A4 (Homo sapiens) (UniProt P08684); assay: qHTS Assay for Activators of Cytochrome P450 3A4 (AID 885); also: nearly all actives have a fitted effect of over 65% in size
How it was run: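 Luminescent readout of luciferin formed from 25 uM Luciferin-PPXE (KM level) by 20 nM CYP3A4 in 200 mM KPO4, with 60 min NADPH-driven reaction at room temperature after 10 min compound exposure. Ketoconazole (57 uM) defined 100% inhibition.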

[9] = target: Cytochrome P450 2C19 (Homo sapiens) (UniProt P33261); assay: qHTS Assay for Inhibitors and Substrates of Cytochrome P450 2C19 (AID 899); also: potency is read from the fitted curve at half-maximal effect; nearly all actives have a fitted effect of over 60% in size
How it was run: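 Luminescent read-out of luciferin formed from Luciferin-H EGE (10uM, equal to KM). Enzyme 5nM in 50mM KPO4; compound added, 10 min at 37C, then NADPH regenerating system for 60 min at 37C. Full inhibition defined by 57uM ketoconazole.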

Sequence of Cytochrome P450 1A2 (Homo sapiens) (P05177 whole entry, looked up): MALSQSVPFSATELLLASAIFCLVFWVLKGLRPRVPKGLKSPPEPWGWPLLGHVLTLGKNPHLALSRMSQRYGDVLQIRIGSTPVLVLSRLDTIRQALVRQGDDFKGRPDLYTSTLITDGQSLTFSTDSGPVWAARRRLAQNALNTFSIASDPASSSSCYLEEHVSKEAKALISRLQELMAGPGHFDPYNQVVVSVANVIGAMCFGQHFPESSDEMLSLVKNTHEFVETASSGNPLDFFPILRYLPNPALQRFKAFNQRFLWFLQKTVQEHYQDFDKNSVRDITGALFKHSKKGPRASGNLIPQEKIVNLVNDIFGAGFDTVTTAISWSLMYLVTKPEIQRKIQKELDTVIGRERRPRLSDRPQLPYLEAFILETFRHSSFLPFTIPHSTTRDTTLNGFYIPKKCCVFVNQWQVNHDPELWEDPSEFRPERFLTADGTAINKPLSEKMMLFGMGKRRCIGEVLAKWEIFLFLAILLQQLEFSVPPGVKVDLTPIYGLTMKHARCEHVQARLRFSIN
Sequence of 3',5'-cyclic-AMP phosphodiesterase 4B (Homo sapiens) (Q07343 whole entry, looked up): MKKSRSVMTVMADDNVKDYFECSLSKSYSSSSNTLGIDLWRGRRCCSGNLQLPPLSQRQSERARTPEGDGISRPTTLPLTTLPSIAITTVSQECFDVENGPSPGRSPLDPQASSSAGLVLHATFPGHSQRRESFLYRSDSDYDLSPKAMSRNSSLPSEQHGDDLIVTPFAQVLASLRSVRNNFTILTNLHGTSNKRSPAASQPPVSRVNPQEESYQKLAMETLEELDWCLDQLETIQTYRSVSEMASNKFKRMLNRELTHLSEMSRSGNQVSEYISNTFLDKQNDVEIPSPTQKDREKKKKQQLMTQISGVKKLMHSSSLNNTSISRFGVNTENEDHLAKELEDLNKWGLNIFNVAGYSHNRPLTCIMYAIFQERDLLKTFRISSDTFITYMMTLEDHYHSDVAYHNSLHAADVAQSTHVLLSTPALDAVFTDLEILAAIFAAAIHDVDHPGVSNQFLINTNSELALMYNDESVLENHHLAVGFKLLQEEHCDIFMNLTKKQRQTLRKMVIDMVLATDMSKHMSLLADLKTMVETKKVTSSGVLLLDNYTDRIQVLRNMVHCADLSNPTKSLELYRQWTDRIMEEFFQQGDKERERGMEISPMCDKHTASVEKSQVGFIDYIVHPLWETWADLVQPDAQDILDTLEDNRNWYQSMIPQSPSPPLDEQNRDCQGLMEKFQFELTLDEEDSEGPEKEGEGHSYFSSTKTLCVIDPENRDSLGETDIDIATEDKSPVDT
Sequence of Cytochrome P450 3A4 (Homo sapiens) (P08684 whole entry, looked up): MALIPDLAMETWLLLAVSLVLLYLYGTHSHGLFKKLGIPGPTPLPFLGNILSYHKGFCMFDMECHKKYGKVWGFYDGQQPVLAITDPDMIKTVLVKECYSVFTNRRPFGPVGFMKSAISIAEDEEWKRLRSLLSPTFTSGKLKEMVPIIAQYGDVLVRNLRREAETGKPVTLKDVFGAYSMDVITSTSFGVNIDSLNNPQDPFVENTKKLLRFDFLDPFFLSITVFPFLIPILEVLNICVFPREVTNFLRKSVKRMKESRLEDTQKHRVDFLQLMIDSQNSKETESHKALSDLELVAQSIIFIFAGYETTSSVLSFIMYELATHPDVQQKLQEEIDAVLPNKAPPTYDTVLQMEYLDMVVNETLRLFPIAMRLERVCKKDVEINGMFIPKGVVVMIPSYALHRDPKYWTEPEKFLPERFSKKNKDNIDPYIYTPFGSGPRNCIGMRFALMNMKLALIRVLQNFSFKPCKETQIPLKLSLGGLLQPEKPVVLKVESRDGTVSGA
Sequence of Cytochrome P450 2C9 (Homo sapiens) (P11712 whole entry, looked up): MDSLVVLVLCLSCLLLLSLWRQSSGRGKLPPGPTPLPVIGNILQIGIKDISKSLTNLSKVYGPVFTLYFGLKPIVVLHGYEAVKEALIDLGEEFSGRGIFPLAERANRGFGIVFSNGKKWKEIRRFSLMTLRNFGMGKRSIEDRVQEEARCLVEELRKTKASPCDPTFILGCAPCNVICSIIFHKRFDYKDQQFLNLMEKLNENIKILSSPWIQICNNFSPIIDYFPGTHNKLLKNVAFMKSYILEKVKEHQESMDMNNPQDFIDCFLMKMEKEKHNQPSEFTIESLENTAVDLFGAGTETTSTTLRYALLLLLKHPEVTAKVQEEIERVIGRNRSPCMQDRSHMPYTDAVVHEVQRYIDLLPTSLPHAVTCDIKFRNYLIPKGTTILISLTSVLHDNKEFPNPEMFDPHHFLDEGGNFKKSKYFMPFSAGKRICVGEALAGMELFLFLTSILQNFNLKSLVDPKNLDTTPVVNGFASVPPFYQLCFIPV
Sequence of Cytochrome P450 2D6 (Homo sapiens) (P10635 whole entry, looked up): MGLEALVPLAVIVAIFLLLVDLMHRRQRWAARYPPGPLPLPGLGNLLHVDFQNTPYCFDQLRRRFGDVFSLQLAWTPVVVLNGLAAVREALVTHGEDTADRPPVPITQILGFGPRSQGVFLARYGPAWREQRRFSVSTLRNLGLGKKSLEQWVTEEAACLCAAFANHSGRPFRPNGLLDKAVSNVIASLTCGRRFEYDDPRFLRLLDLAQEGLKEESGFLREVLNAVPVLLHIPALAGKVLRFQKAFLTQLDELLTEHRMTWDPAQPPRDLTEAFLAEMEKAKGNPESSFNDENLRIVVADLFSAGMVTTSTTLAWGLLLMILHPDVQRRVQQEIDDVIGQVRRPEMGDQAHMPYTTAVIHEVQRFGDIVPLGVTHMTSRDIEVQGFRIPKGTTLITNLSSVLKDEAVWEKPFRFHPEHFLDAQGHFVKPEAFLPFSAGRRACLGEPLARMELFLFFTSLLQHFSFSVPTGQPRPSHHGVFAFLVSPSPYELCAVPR
Sequence of Cytochrome P450 2C19 (Homo sapiens) (P33261 whole entry, looked up): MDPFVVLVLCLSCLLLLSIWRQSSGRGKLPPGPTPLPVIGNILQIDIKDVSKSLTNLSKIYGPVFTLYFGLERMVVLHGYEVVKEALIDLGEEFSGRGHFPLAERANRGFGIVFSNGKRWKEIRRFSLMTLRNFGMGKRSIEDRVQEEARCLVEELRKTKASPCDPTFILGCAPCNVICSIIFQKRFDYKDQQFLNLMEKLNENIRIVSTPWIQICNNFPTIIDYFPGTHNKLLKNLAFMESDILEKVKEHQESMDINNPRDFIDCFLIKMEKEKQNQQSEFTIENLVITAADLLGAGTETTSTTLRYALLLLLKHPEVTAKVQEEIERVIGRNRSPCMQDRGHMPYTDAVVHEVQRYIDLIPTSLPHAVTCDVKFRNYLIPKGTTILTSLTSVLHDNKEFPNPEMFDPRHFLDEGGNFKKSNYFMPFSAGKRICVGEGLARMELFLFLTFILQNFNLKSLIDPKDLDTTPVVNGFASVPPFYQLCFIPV
Sequence of Glucocorticoid receptor (Homo sapiens) (P04150 whole entry, looked up, the tested form may be a part): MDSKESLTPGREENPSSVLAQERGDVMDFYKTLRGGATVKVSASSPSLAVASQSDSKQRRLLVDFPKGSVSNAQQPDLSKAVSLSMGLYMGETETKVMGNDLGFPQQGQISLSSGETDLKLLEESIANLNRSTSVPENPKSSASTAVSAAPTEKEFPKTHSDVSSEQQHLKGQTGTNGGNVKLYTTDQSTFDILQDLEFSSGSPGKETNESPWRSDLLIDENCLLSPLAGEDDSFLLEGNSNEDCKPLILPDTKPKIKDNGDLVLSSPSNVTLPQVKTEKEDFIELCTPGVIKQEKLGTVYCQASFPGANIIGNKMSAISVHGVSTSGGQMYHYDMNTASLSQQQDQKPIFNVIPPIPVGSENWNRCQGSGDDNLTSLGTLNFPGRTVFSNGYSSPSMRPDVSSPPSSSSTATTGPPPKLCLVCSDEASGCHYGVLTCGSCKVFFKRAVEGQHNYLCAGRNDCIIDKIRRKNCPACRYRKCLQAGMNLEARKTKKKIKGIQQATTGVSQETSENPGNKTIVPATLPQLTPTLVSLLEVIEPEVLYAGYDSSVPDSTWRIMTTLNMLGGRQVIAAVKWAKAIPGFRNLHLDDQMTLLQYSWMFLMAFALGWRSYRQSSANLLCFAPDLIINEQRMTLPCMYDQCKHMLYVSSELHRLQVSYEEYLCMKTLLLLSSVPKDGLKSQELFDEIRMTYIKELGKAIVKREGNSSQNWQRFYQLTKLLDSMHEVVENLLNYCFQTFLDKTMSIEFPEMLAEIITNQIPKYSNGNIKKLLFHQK

| SMILES | Potency [1] | Potency [2] | Potency [3] | Potency [4] [µM] | Potency [5] | Potency [6] | Potency [7] | Potency [8] | Potency [9] |
| --- | --- | --- | --- | --- | --- | --- | --- | --- | --- |
| COC(=O)[C@@]1(Cc2ccc(F)cc2)[C@H]2c3cc(C(=O)N(C)C)n(C)c3C[C@H]2CN1C(=O)c1ccccc1 | 31.6 µM (active) | inactive | inactive | – | – | – | – | – | – |
| CC(C)[C@@H](CC(=O)N[C@@H]1CCNC[C@H]1C(=O)N[C@H](CC(=O)N[C@@H](CCC(=O)O)CC(=O)O)Cc1ccccc1)NC(=O)C[C@H](CO)NC(=O)[C@@H]1CNCC[C@H]1N | inactive | – | inactive | > 46 | inactive | – | – | – | – |
| CCC/C=C(\CCC)C(NC(=O)Oc1ccc(F)cc1)c1ccc(C(=O)OC)cc1 (stereo not given) | inactive | inactive | – | – | – | – | – | – | – |
| COC(=O)[C@@]1(Cc2ccc(F)cc2)[C@H]2c3cc(C(=O)N(C)C)n(CCc4c[nH]c5ccc(OC)cc45)c3C[C@H]2CN1C(=O)c1ccccc1 | 12.6 µM (active) | inactive | inactive | – | – | – | – | – | – |
| C[C@@H](C(=O)NCCc1c[nH]c2ccccc12)[C@@H]1C[C@@]1(C)[C@@H](NC(=O)OCc1ccccc1)c1ccccc1 | 12.6 µM (active) | inactive | inactive | – | – | 2.51 µM (active) | 3.16 µM (active) | inactive | 0.794 µM (active) |
| C[C@@H](C(=O)Cc1ccc2ccccc2c1)[C@@H]1C[C@@]1(C)[C@@H](NP(=O)(c1ccccc1)c1ccccc1)c1ccccc1 | 10 µM (active) | inactive | inactive | – | – | 3.16 µM (active) | – | inactive | – |
| CCCc1cc2c(n1Cc1cc(F)cc(F)c1)C(C)C1CN(C(=O)c3ccccc3)C(C)(C(=O)OC)C21 (stereo not given) | inactive | inactive | inactive | – | – | 6.31 µM (active) | – | inactive | – |
| CC(Cc1ccccc1)C(=O)NCc1ccccn1 (stereo not given) | 15.8 µM (active) | inactive | inactive | – | – | – | – | – | – |
| COC(=O)N[C@H](c1ccccc1)[C@@]1(C)C[C@@H]1[C@@H](C)C(=O)Nc1ccc2ccccc2c1 | 12.6 µM (active) | inactive | inactive | – | 0.0316 µM (active) | 3.98 µM (active) | – | inactive | 3.16 µM (active) |
| COC(=O)[C@@]1(Cc2ccc(OC)cc2)[C@H]2c3cc(C(=O)N4CCCC4)n(CCc4c[nH]c5ccc(O)cc45)c3C[C@H]2CN1C(=O)c1ccccc1 | inactive | inactive | inactive | – | – | 3.16 µM (active) | 1.58 µM (active) | inactive | – |
